Pf growth 96h: Primary qHTS for delayed death inhibitors of the malarial parasite plastid, 96 hour incubation; P. falciparum luciferase reporter growth, 96 h; Potency, µM (series often up to 28.7 µM), without a hit: at the top dose activity change, negative = inhibition, usual class: inhibitors; 6.9% of 320,000 active; AID 504834, 2011; further: potency means the concentration at half of the fitted maximal effect; on the % scale 0 is the no-effect control and ±100 the full control effect
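Compounds incubated with erythrocytes infected by luciferase-expressing P. falciparum (2% hematocrit, 0.05% parasitemia final) for 96 hours, 37 C in 5% CO2. Growth inhibition scored as decreased luciferase luminescence.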
Pf growth 48h: Primary qHTS for delayed death inhibitors of the malarial parasite plastid, 48 hour incubation; P. falciparum luciferase growth in erythrocytes, 48 h; Potency, µM (highest dose often 28.7 µM), without a hit: top-dose activity change, negative = inhibition, actives largely listed as inhibitors; 5.9% of 310,000 active; further: potency means the concentration at half of the fitted maximal effect; on the % scale 0 is the no-effect control and ±100 the full control effect
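Growth was read as firefly luciferase luminescence after a 48 h, 37 C, 5% CO2 exposure of compounds to reporter-bearing P. falciparum cultures (0.1% parasitemia, 2% hematocrit final) in Albumax-supplemented RPMI 1640.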
Shiga inhibitor: A qHTS for Small Molecule Inhibitors of Shiga Toxin; 9.2% of 290,000 active; Vero cells, Shiga toxin protein synthesis inhibition reporter; inhibition, % at 38.7 µM; AID 2315, 2010; in the data active means inhibition mostly above about 28%, no sharp cut-off; inactive means mostly below about 43%; further: 0% is about no effect
CHX counter: Cycloheximide Counterscreen for Small Molecule Inhibitors of Shiga Toxin; cell reporter, cycloheximide protein synthesis inhibition counterscreen; max response, %; 12% of 300,000 active; AID 2314, 2010; in the data active means max response mostly above about 13%, no sharp cut-off; inactive means mostly below about 14%; further: read at 38.3 µM for the half of the compounds with a filed dose; 0% is about no effect
HCMV inh: qHTS Assay for inhibitors of the human cytomegalovirus (HCMV); HFF cells, HCMV-luciferase reporter, 72 h; hits give low values; activity change, negative = inhibition, % at 57.5 µM; 4.5% of 410,000 active; in the data active means activity change below about -60%; inconclusive means no clear call, values can overlap the other calls; inactive means above about -39%; further: on the % scale 0 is the no-effect control and ±100 the full control effect
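Steps: HFFs plated, 16 h 37C; compounds added; HCMV-luciferase added to MOI 1 PFU/cell; 72 h 37C; OneGlo reagent, 5 min room temperature; luminescence read, normalized to controls.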
An asterisk follows results filed as active; i = inactive; ? = inconclusive; . = no result given; [ ] = dose if it differs, or a comment. This is a sample that favours compounds with a hit; in the whole collection about 20% have one here. Unless noted, the call rests on the fitted dose curve; in most records, active means well fitted inhibition curve with a large enough effect; inconclusive means small, poorly fitted or top-dose-only effect, or another doubt; inactive means no such curve, though single readings can be large or run the other way.

SMILES | Pf growth 96h | Pf growth 48h | Shiga inhibitor | CHX counter | HCMV inh
Cc1nn(Cc2c(F)c(F)c(F)c(F)c2F)c(C)c1NC(=O)c1cccc(COc2ccccc2Cl)c1 | 289% | 137% | 162* | 69* | 82
COC(=O)C1=C(C(=O)OC)[C@]2([C@@H]3CCCCN[C@@H](Cc4ccccc4)C(=O)N3Cc3ccccc3)C=C[C@H]1O2 | . | . | . | . | -12
CC(C)N1CC(C(=O)Nc2ccc(Cl)c([N+](=O)[O-])c2)CC1=O (centres undefined) | ? | 24% | -5 | -1 | 16
COc1cccc(CNc2nc3c(-c4cccc(C)c4)nnn3c3ccccc23)c1 | . | . | . | . | 63
Cn1cc(C(=O)NCc2ccc(F)cc2)c(=O)c2cc(S(=O)(=O)N3CCCCC3)ccc21 | -25% | 15µM* | -11 | -4 | 17
Cc1cccc(C)c1NC(=O)CSc1nnc(Cc2ccccc2)o1 | 12µM* | -17% | 13 | -2 | -12
CS/C(=C\[N+](=O)[O-])Nc1ccc(OC(F)(F)F)cc1 | 2% | -11% | -9 | 12 | -61*
COc1ccc(NC(=O)c2ccccc2NC(=O)c2ccccc2)cc1 | 13% | . | -4 | 13 | -23
COc1ccc(C(=O)Cn2nc(CNc3ccc(Br)cc3)[n+]3c2CCCCC3)cc1 | 1.9µM* | 1µM* | -8 | -3 | -60*
Cc1sc2ncnc(N3CCN(S(=O)(=O)c4ccccc4)CC3)c2c1C | ? | 13µM* | . | . | .
COc1ccc(Cl)cc1-c1ccc2c(c1)COCC(=O)N2C | . | . | . | . | 0
O=C(OCC(=O)c1ccco1)c1ccc2ncsc2c1 | . | 43% | 58 | 29* | 50
COC(=O)[C@@]12CCCCN1[C@H](c1ccc(-c3ccc4c(c3)OCO4)c(OC)c1)[C@@H]1C(=O)N(C)C(=O)[C@@H]12 | 13µM* | 5.2µM* | . | . | 5
Cn1cc(Cl)c(C(=O)Nc2nccs2)n1 | ? | 95% | 71* | 40* | -24
COc1ccc2nc(C)cc(Sc3nc4ccccc4s3)c2c1 | ? | ? | 3 | 5 | -99*
CC(=O)Nc1ccc(Nc2nc(C(F)(F)F)nc3c2nnn3Cc2ccccc2Cl)cc1 | ? | 0% | -9 | 2 | -72*
Cc1cccc(NC(=O)c2cc(-c3ccccn3)nc3ccccc23)c1C | 2% | ? | -16 | 1 | -37
C[C@H](O)[C@@H]1CN2CCc3c([nH]c4ccc(-c5ccc6c(c5)OCO6)cc34)[C@@H]2C[C@@H]1N(C)C(=O)NC1CCCCC1 | . | . | . | . | -86*
CC(C)CN1C(=O)c2ccc(NC(=O)Cc3ccccc3)cc2C1=O | 41% | -19% | 4 | 6 | ?
COc1nc(-c2ccccc2)ncc1S(=O)(=O)c1ccccc1 | ? | ? | 21 | -2 | 14
S=C(NN=C(C1CC1)C1CC1)Nc1ccccc1 | 54% | 135% | 43* | 34* | ?
O=C(Oc1cccc(Nc2ncnc3ccccc23)c1)c1ccccc1Cl | -19% | ? | -4 | -1 | -13
COc1cc(-n2nnnc2SCC(=O)N2CCN(c3ccc(F)cc3)CC2)c(OC)cc1Cl | . | 15µM* | -6 | 0 | -5
COc1ccc2nc3oc(C(=O)N4CCC(C(N)=O)CC4)cc3cc2c1 | -61% | 12µM* | 33 | 11 | 58
Cc1cc(NC(=O)CCc2nc3cccnc3n2-c2ccccc2)ccc1Br | . | . | . | . | -35
SMILES | Pf growth 96h | Pf growth 48h | Shiga inhibitor | CHX counter | HCMV inh
O=S1(=O)c2c(F)cccc2OC(COc2ccccc2)CN1CCc1ccc(F)cc1 (centres undefined) | . | . | . | . | 1
CCOc1ccccc1CNC(=O)CCCn1c(=O)c2cccn2c2cccnc21 | . | . | . | . | -24
CCN(CC(=O)Nc1cccc(OC)c1)CC(=O)Nc1ccc(Br)c(C)c1 | -20% | ? | 3 | -3 | -19
Cc1cccc(/C=C2\CCC(=C3SCCCS3)C2=O)c1 | 81% | 166% | 80* | 44* | ?
COC(=O)C1=CNC=C(C(=O)OC)C1c1cccc2ccccc12 | 6% | 12µM* | -4 | 7 | -5
CSCCC(NC(=O)c1ccc(Cl)cc1Cl)C(=O)N1CCCCCCC1 (centres undefined) | -1% | ? | . | . | -12
Cc1ccc(SCCC(=O)N2CCC(C)CC2)cc1 | i | 392% | 73* | 34* | 84
O=C(Nc1cccc2ncccc12)c1ccc([N+](=O)[O-])o1 | 35% | ? | 14 | 17 | -100*
COc1ccc2cc(C#N)c(N3CCOCC3)nc2c1 | 2% | 6% | -3 | -2 | -11
CCN(CC)C(=O)CSc1nc2c(sc(=S)n2-c2ccccc2)c(=O)n1-c1ccc(OC)cc1OC | ? | 6.6µM* | -5 | -5 | -69*
O=C(CN1C(=O)/C(=C/c2ccccc2Cl)SC1=S)NC1CCS(=O)(=O)C1 (centres undefined) | 15% | -1% | -13 | -3 | -8
Cc1ccc(N(Cc2ccccc2)C(=O)c2cc(S(=O)(=O)N3CCOCC3)ccc2C)cc1 | ? | 10µM* | . | . | ?
CCCCCSc1cc(OC)c(CCN(C)C)cc1OC | 12µM* | ? | 4 | 20* | -37
C[C@H]1CN([C@@H](C)CO)C(=O)Cc2cc(NS(=O)(=O)c3cccs3)ccc2O[C@H]1CN(C)S(=O)(=O)c1cn(C)cn1 | . | . | . | . | -1
CC(=O)Nc1cccc(OCC(=O)Nc2ccccc2)c1 | -5%[5.75 µM] | 205% | 114* | 47* | 61
O=c1oc2c(CN3CCOCC3)c(O)ccc2c2c1CCC2 | ? | -4% | -9 | -3 | 27
O=[N+]([O-])c1ccccc1N/N=C/c1ccccc1 | ? | 385% | 62* | 35* | 68
Cc1ccsc1/C=C1\SC(N2CC(C)OC(C)C2)=NC1=O (centres undefined) | ? | ? | -7 | 0 | 20
CSc1ccc(CNc2ncc(-c3ccccc3)n2C)cc1 | . | . | . | . | 9
N#Cc1cc(-c2ccccc2)[nH]c1-c1nccc2ccccc12 | ? | 9% | 9 | 6 | ?
CNC(=O)C[C@@H](N)C(=O)N[C@@H](C(=O)N[C@@H]1C(=O)N2[C@@H]1SC(C)(C)[C@@H]2C(=O)O)c1ccc(O)cc1 | ? | 4% | . | . | .
CC(C)(C)OC(=O)NC(CCCCNC=O)C(=O)O (centres undefined) | 7% | 31% | 3 | -1 | 6
O=C(COc1ccccc1)N/N=C/c1cc2c(cc1[N+](=O)[O-])OCO2 | ? | . | 86 | 23* | 4
CCCSc1nnc(Nc2ccccc2C)s1 | 101% | 58% | 63* | 62* | -9
O=C(COC(=O)c1ccc(O)cc1)Nc1ccc(S(=O)(=O)N2CCOCC2)cc1 | . | . | . | . | 9
SMILES | Pf growth 96h | Pf growth 48h | Shiga inhibitor | CHX counter | HCMV inh
CCC1=C(OC(=O)N(CC)CC)N2C(=O)OC(=NCC(=O)OC)[C@]2(C)[C@H]2C1=CC[C@H]1C(=O)N(C)C(=O)[C@H]12 | 54% | 31% | -8 | -6 | 8
CN(C(=O)CSc1nc2ccc(NC(=O)c3cccc(F)c3)cc2s1)c1ccccc1 | . | . | . | . | -75*
O=C(Nc1ccc(C(F)(F)F)cc1)c1cccn(Cc2ccc3c(c2)OC(F)(F)O3)c1=O | 21% | -4% | -10 | -2 | -98*
O=C1OCc2ccc(NC(=O)C3CC3)cc21 | -18% | 49% | 16 | 3 | 117
CC1(C(=O)NS(=O)(=O)c2ccccc2)CCN1C(=O)c1ccccc1CCc1ccccc1 (centres undefined) | . | . | . | . | -14
Cc1ccc(-n2nc3c(=O)n(CCCC(=O)NCc4cccc(Cl)c4)nc(C)c3c2C)cc1 | ? | 9.3µM* | -11 | 19 | 28

Screens deposited in PubChem BioAssay by National Center for Advancing Translational Sciences (NCATS).
